From PubChem BioAssay AID624481 (The Scripps Research Institute Molecular Screening Center, 2012)

Target: Prolyl endopeptidase-like (Mus musculus) (UniProt Q8C167)
Test: purified PREPL inhibitors, PREPL inhibitor project, biochemical, gel-based competitive ABPP, fluorescence, HTS hits (AID 624481)
Details: at 20 µM, stronger effect = higher value; in the data active = inhibition above about 50%; inactive = the rest

Prolyl endopeptidase-like (Mus musculus), sequence (Q8C167 whole entry, looked up): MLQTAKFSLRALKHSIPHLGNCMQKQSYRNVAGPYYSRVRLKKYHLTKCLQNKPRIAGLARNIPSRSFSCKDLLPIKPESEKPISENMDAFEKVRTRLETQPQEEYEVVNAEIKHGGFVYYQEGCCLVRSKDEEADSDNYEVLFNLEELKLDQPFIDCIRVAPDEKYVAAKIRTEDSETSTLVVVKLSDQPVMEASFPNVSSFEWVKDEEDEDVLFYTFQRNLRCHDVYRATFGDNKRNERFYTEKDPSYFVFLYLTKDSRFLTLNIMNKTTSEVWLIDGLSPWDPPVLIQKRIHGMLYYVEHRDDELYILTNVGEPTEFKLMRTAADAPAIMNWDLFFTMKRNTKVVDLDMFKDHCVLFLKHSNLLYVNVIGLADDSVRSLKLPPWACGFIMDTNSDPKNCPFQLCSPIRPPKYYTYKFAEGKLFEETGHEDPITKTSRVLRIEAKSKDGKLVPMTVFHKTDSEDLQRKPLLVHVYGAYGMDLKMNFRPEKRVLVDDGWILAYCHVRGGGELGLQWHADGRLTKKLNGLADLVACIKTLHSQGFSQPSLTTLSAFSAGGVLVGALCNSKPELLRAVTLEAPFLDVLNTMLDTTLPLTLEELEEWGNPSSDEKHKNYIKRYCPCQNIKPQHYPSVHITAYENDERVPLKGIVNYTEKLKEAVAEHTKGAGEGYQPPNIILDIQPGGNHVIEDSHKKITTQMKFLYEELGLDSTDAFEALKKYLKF

inhibition, inactive:
CC(C)C[C@@H]1CN=C(N)N1C[C@@H]1CCCN1C[C@@H](C(C)C)N1C[C@@H](Cc2ccccc2)N(CCc2ccc(Cl)c(Cl)c2)C1=N -72%
Cc1ccc(-c2csc(=Nc3cccnc3)n2CCCN2CCCC2=O)cc1C -149%
O=C(C1=C[C@@H](c2ccccc2)C[C@@H](OCc2ccc(CO)cc2)O1)N1CCN(Cc2ccc3c(c2)OCO3)CC1 -73%
CC(C)NC(=O)c1sc(=S)n2c1[nH]c(=O)c1ccc(C(=O)NCCc3ccc(Cl)cc3)cc12 -28%
CN1Cc2c(N3CCOCC3)nc3sc(C(=O)c4ccccc4)c(N)c3c2CC1(C)C -32%
COc1ccc(-[n+]2c(C)cc(/C=C3\Sc4ccccc4N3C)cc2C)cc1 -11%
CN1CCN(c2ccc(NC(=O)COc3ccc4ccccc4c3)cc2)CC1 -21%
Cn1c(NC(=O)C[n+]2cc(-c3ccc(Cl)c(Cl)c3)n3c2CCC3)cc(=O)n(C)c1=O -80%
CCC[C@@H](CN1CCC[C@H]1CN1C(N)=NC[C@H]1C(C)C)N1C[C@@H]([C@H](C)CC)N(CCCC2CCCC2)C1=N -68%
COc1ccc(NC(=O)Nc2cccc3c2O[C@@H](CN(C)CC2CCCCC2)[C@@H](C)CN([C@H](C)CO)C3=O)cc1 -79%
CCn1c2ccccc2c2cc(CNCc3ccc(OC)cc3OC)ccc21 -93%
